# POLK inh: qHTS for Inhibitors of Polymerase Kappa; DNA polymerase kappa (Homo sapiens), Q9UBT6; purified Pol kappa, fluorescent DNA synthesis assay, 10 min; Potency, µM (doses to about 107 µM), actives largely listed as inhibitors; hit rate 0.53% among 400,000; AID 588579, 2011
#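 Pol kappa 10 nM + cpd, 15 min RT; start w/ substrate 50 nM final; fluorescence kinetic read, 0 and 10 min. Neg ctrl: buffer, no enzyme.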
# WRN inhibitor: qHTS for Inhibitors of WRN Helicase. Potency, µM (series often up to 114 µM), hits mostly inhibitors. WRN helicase unwinding, fluorescent forked duplex, kinetic. hit rate 0.46% among 360,000; also: nearly all actives have a fitted effect of over 55% in size
#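 Primary qHTS, 1536-well format. 20 nM WRN + compound, 15 min RT; start with 100 nM forked fluorophore/quencher duplex, 2 mM ATP (final); kinetic read ex 525/em 598 nm.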
# POLI inh: qHTS for Inhibitors of Polymerase Iota; DNA polymerase iota (Homo sapiens), Q9UNA4; Pol iota fluorescent replication assay, 10 min; Potency, µM (series often up to 115 µM), actives largely listed as inhibitors; hit rate 1% among 390,000; AID 588590, 2011
#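 Pol iota at 10 nM preincubated 15 min with compounds at room temperature; reaction started with fluorescent substrate, 50 nM final. Fluorescence read kinetically at 0 and 10 min; buffer-only wells as negative control.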
# POLH inh: qHTS for Inhibitors of Polymerase Eta. DNA polymerase eta (Homo sapiens), Q9Y253. recombinant Pol eta, fluorescent DNA replication assay. Potency, µM (top dose mostly 114 µM), usual class: inhibitors. hit rate 1.2% among 390,000
#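 Pol eta at 10 nM preincubated with compounds 15 min at room temperature; reaction started with fluorescent substrate (50 nM final) and read kinetically at 0 and 10 min.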
# PI5P4K alpha inh: qHTS for Inhibitors of phosphatidylinositol 5-phosphate 4-kinase (PI5P4K) | hit rate 1.2% among 330,000 | AID 652105, 2013 | max response, % | Phosphatidylinositol 5-phosphate 4-kinase type-2 alpha (Homo sapiens), P48426 | PI5P4Kalpha enzyme, ADP-Glo luminescence, 60 min; stronger effect = lower value; active = max response of -50% or lower; inconclusive = between -30% and -50%; inactive = -30% or higher; also: value at the top dose of about 77 µM
#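 ADP-Glo luminescence end-point after a 60 min room-temperature kinase reaction. PI5P4Kalpha and substrate in HEPES pH 7.4 buffer with EGTA, 0.1% CHAPS and 5% DMSO; ATP at 5 microM final.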
# Pol beta inh: qHTS Assay for Inhibitors of DNA Polymerase Beta. P06746. Pol beta primer extension/strand displacement, fluorescence kinetic. Potency, µM (doses to about 114 µM), actives largely listed as inhibitors. hit rate 1.3% among 340,000. AID 485314, 2010
#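 Curves were derived by four-parameter Hill fits of normalized qHTS data. The kinetic fluorescent primer-extension read was taken at 0 and 10 min after 50 nM substrate, following a 15 min room-temperature preincubation of 10 nM enzyme with compounds.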
# A number is an active result; 0 = inactive; ? = inconclusive; - = no result shown; [ ] = remark or other dose. Hits are enriched below; roughly 2.8% of the tested compounds scored in any of these assays. Unless noted, calls follow the shape of the dose curve; as a rule, active = well fitted curve in the direction sought with a large enough effect; inconclusive = small, poorly fitted or top-dose-only effect, or another doubt; inactive = no such curve, though single readings can be large; an effect the other way counts as inactive or inconclusive.
SMILES,POLK inh,WRN inhibitor,POLI inh,POLH inh,PI5P4K alpha inh,Pol beta inh
O=C(Sc1n[nH]c(=O)[nH]c1=O)c1ccccc1,0,18µM,?,0,-74,-
Cc1ccc2sc(N(CCCN(C)C)C(=O)c3ccc(Br)s3)nc2c1C,0,0,0,?,0,0
N#Cc1ccc2c(c1)C[C@]1(c3ccsc3)Oc3c(c(=O)oc4ccc(F)cc34)C2O1,-,-,-,-,-,11µM
Cc1ccc(CN2[C@H](C)[C@H](c3ccccc3)OCCS2(=O)=O)cc1,0,-,0,-,-,-
O=C(O)c1ccc2c(=O)n3c(nc2c1)/C(=C/c1ccc(C(F)(F)F)cc1)CC3,0,0,79µM,?,0,0
C/C(=N/NC(=O)C(O)(c1ccccc1)c1ccccc1)c1ccc([N+](=O)[O-])o1,0,0,?,79µM,0,13µM
O=C(CSc1ccc2c(c1)OCCO2)NCc1ccco1,?,0,?,?,0,40µM
C=CCN1C(=O)/C(=C/c2ccc(OCC(=O)O)cc2)S/C1=N/c1nccs1,0,0,89µM,?,0,?
Cc1cccc(NC(=O)c2ccccc2NC(=O)c2ccco2)c1,0,0,?,0,0,0
O=Nc1c2cc(-c3ccccc3)[nH]nc-2c2ccccc12,0,0,0,0,0,40µM
Cc1c(Cl)cccc1NC(=O)CSc1nncn1-c1ccccn1,0,0,0,0,0,0
N=C1C(c2nc3ccccc3s2)=C(O)CN1NC(=O)c1ccco1,0,0,?,0,0,25µM
COc1ccccc1CNC(=O)C(C)Sc1ccsc1[N+](=O)[O-] (centres undefined),0,0,?,40µM,0,0
Nc1ccc(C(=O)Nc2ccc3nc(-c4cccnc4)[nH]c3c2)cc1,?,0,0,0,0,40µM
COc1ccc(-c2n[nH]c(=S)o2)c(OC)c1,0,0,0,0,-85.7,0
O=C(COc1ccc2c(-c3ccccc3)cc(=O)oc2c1)N[C@H](Cc1c[nH]c2ccccc12)C(=O)O,0,0,0,?,0,0
O=C(NC1CCCC1)c1sc(=S)n2c1[nH]c(=O)c1ccccc12,0,0,?,56µM,-,?
Cc1cccc2c1-c1sc(C(=O)Nc3cccc([N+](=O)[O-])c3C)cc1CO2,0,0,0,0,0,0.199µM
O=C1NC(=O)C(=Cc2ccccc2)N1,0,0,0,0,0,-
Cc1cc(C)c2c(=O)c(C#N)coc2c1,?,56.2µM,?,50.1µM,?,44.7µM
Clc1ccc(-c2nc3ccc(Cl)cn3c2Cc2cccc(Cl)c2)cc1,-,0,-,-,0,-
Cc1ccc(-c2nnn3c2nc(NCCc2ccc(Cl)cc2)c2ccccc23)cc1,0,-,0,0,-,0
COc1ccc(/C=C2\C(=O)ON=C2c2ccccc2)cc1OC,0,0,0,0,-62,0
COc1cc(/C=C2/C(=O)CNC2=O)ccc1O,0,0,?,0,-56,0
CNC(=O)c1c(N)sc2c1CCCCC2,-,-,-,-,-,0
SMILES,POLK inh,WRN inhibitor,POLI inh,POLH inh,PI5P4K alpha inh,Pol beta inh
CC(=O)N1CCc2cc(S(=O)(=O)NC(C(=O)NC3CCCc4ccccc43)C(C)C)ccc21 (centres undefined),0,0,0,0,0,32µM
Cc1ccc(NC(=O)CN(CCc2ccccc2)S(=O)(=O)c2ccccc2)c(C)c1,0,-,0,0,-,0
O=C(Nc1ccc2c(c1)OCO2)C1Cc2ccccc2CN1S(=O)(=O)c1cccs1 (centres undefined),?,0,20µM,?,-72,16µM
COc1ccc(C(=O)N[C@H](C(=O)OCCCOC(=O)[C@@H](NC(=O)c2ccc(OC)cc2)C(C)C)C(C)C)cc1,0,0,0,0,0,-
N#CCSc1ncnc2sc3c(c12)CCC3,?,0,?,89µM,?,?
O=C(NCc1cccnc1)c1ccc(-c2cc3ccccc3oc2=O)cc1,0,0[11.6 µM],79µM,0,0,?
